# Compounds with a hit are over-represented: about 12% of the library has one in this group of screens.
# JMJD2A Tudor inh = JMJD2A Tudor domain (human) inhibition; AID 504339; AlphaScreen JMJD2A-Tudor / H3K4me3 peptide binding; hit rate 4.4% among 390,000; Potency, µM (series often up to 114 µM), without a hit: at the highest dose activity change, negative = inhibition, hits mostly inhibitors; O75164; note: potency is the fitted concentration of half-maximal effect; % is set by controls: 0 for no effect and ±100 for the full control effect; nearly all actives have a fitted effect of over 50% in size
# HP1b chromo inh = inhibitors of HP1-beta chromodomain binding to methylated histone tails. P83916. AlphaScreen HP1-beta / biotin-H3K9me3 peptide binding. Potency, µM (highest dose often 114 µM), for the others: at the highest dose activity change, negative = inhibition, hits mostly inhibitors. hit rate 0.56% among 390,000. AID 540317; note: potency is the fitted concentration of half-maximal effect; nearly all actives have a fitted effect of over 70% in size
#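 HP1-beta protein (50 nM final) preincubated 30 min at room temperature with biotinylated H3(1-18)K9me3 peptide (50 nM) in PBS pH 7.4, 0.01% Tween-20, then compound added for 30 min. AlphaScreen streptavidin donor/nickel chelate acceptor beads (10 ug/mL final), 30 min dark, luminescence read.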
# G9a inh = blocks human histone lysine methyltransferase G9a; Q96KQ7; G9a H3K9 monomethylation, AlphaScreen, 2 h; Potency, µM (doses to about 102 µM), without a hit: at the top dose activity, negative = inhibition, hits mostly inhibitors; hit rate 8.8% among 350,000; note: potency is the fitted concentration of half-maximal effect; % is set by controls: 0 for no effect and ±100 for the full control effect; nearly all actives have a fitted effect of over 75% in size
# Target sequence (Q96KQ7 913-1193 limits assumed): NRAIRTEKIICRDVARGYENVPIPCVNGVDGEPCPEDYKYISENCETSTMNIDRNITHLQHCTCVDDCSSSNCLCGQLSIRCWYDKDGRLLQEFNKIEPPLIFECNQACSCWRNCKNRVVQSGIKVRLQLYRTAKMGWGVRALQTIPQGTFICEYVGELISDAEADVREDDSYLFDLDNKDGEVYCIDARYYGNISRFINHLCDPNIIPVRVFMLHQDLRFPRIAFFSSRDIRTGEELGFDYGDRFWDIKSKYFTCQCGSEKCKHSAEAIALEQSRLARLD
#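 Using a bead-based AlphaScreen, monomethylated H3K9 product from 2 h room-temperature reactions (G9a 20 nM, peptide 500 nM, SAM 20 uM) was detected with 0.5 ug/mL rabbit anti-H3K9me1 antibody.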
# PLK1 PBD inh = PLK1 (human) polo-box domain binding inhibition; P53350; Plk1 PBD binding of FITC phosphopeptide, fluorescence polarization; Potency, µM, without a hit: max response, negative = inhibition, usual class: inhibitors; hit rate 2.8% among 360,000; AID 720504; note: potency is the fitted concentration of half-maximal effect; series mostly up to about 57 µM; % is set by controls: 0 for no effect and ±100 for the full control effect; nearly all actives have a fitted effect of over 65% in size
# PI5P4Ka inh = blocks human PI5P4K alpha kinase activity | hit rate 1.2% among 330,000 | AID 652105 | max response, % | PI5P4Kalpha enzyme, ADP-Glo luminescence, 60 min; stronger effect = lower value; active = max response of -50% or lower; inconclusive = between -30% and -50%; inactive = -30% or higher; note: value at the top dose of about 77 µM; % is set by controls: 0 for no effect and ±100 for the full control effect
# Target sequence (P48426 whole entry, looked up): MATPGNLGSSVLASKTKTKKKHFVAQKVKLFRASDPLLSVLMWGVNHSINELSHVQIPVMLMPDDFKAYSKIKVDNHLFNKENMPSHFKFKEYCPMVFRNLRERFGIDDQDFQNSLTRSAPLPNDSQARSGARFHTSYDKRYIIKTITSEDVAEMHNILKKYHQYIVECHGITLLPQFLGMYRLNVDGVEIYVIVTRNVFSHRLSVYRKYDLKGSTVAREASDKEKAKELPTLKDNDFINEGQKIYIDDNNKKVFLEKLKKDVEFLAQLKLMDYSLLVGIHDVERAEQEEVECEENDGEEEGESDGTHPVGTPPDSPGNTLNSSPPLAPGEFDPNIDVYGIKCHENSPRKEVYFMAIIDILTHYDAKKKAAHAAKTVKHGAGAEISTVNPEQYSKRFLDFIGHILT
#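 ADP-Glo luminescence end-point after a 60 min room-temperature kinase reaction. PI5P4Kalpha and substrate in HEPES pH 7.4 buffer with EGTA, 0.1% CHAPS and 5% DMSO; ATP at 5 microM final.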
# BAZ2B block = BAZ2B (human) inhibition; Q9UIF8; hit rate 4.4% among 360,000; Potency, µM (highest dose often 114 µM), without a hit: at the top dose activity change, negative = inhibition, usual class: inhibitors; AlphaScreen BAZ2B-H3K14Ac peptide displacement; note: potency is the fitted concentration of half-maximal effect; % is set by controls: 0 for no effect and ±100 for the full control effect; nearly all actives have a fitted effect of over 60% in size
#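 AlphaScreen luminescence quantifies BAZ2B engagement of H3K14Ac peptide; the protein and biotinylated peptide are both at 50 nM final, buffer PBS pH 7.4 with 0.01% Tween-20, all steps at room temperature.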
# Starred values were filed as active, the others as inactive; ? = inconclusive; . = not tested or not shown; ! = repeats disagree; [ ] = another dose, or the depositor's remark. Unless noted, calls come from the whole dose curve; as a rule, active = well fitted curve in the direction sought with a large enough effect; inconclusive = small, poorly fitted or top-dose-only effect, or another doubt; inactive = no such curve, though single readings can be large; an effect the other way counts as inactive or inconclusive.
SMILES,JMJD2A Tudor inh,HP1b chromo inh,G9a inh,PLK1 PBD inh,PI5P4Ka inh,BAZ2B block
NC(=O)[C@@H]1CCOc2c(I)cc([N+](=O)[O-])cc2C(=O)N[C@@H](CO)C(=O)NCC(=O)N1,-17%,40%,45µM*,-18%,-9,-8%
O=C1C=C(N2CCOCC2)c2ccccc2C1=O,-15%,-2%,?,-18%,-8,-38%
COc1ccc(OCCCN(C)Cc2ccccc2)cc1,25µM*,?,13µM*,-4%,-3,?
COc1ccc2nc3cc(Cl)ccc3c(Nc3ccc(O)c(CN4CCN(C)CC4)c3)c2c1,32µM*,16µM*,.,-3%,?,.
NC(=O)c1ccc(SCC(=O)OCC(=O)NCC2CCCCC2)c([N+](=O)[O-])c1,-6%,14%,45µM*,-14%,1,8%
N#CCC(=O)N/N=C/c1cccc(Oc2ccccc2)c1,-15%,39%,3%,-1%,4,-30%
O=C(NCCOc1ccccc1F)c1cccc(S(=O)(=O)N2CCN(c3ccccc3)CC2)c1,-26%,13%,40µM*,-3%,8,-15%
COc1ccccc1N1CCN(c2nc3ccccc3nc2C(C#N)C(=O)OC(C)C)CC1 (stereo not drawn),?,-19%,14µM*,2%,1,?
Cc1cc(C)c2[nH]c(C(=O)Nc3ccc4c(c3)OCO4)cc2c1,56µM*,-20%,18µM*,-15%,?,50µM*
COC(=O)C1CN(C(=O)COc2ccc(C)cc2)c2ccccc2O1 (stereo not drawn),-2%,25%,19%,-3%,1,-2%
CC(C)C[C@@H]1CC2=C(C(=O)OC(C)(C)O2)[C@H](c2ccc(Cl)cc2)O1,.,.,.,-15%,-5,.
Oc1ccccc1C1C=C(c2ccc3c(c2)OCO3)NC(c2ccc(Br)cc2)N1 (stereo not drawn),-17%[57.1 µM],15%[57 µM],.,.,.,.
COc1ccc(Cl)cc1S(=O)(=O)Nc1ncn[nH]1,-11%,50%,79µM*,?,-2,1%
O=C(O)CN1C(=O)/C(=C\c2cccc(OCc3ccccc3F)c2)SC1=S,?,?,?,30µM*,-1,-32%
Cc1c(NC(=O)CSc2n[nH]c(=O)n2-c2ccccc2)c(=O)n(-c2ccccc2)n1C,22µM*,?,-1%,27µM*,4,-7%
COc1ccccc1N1CCN(c2ccc(-c3nc(-c4ccccc4)no3)cc2[N+](=O)[O-])CC1,-13%,2%,-35%[59 µM],.,.,-2%
CCOc1ccc(NCc2cccn2-c2nnc(N3CCC(C(=O)NCCCN4C(C)CCCC4C)CC3)s2)cc1 (stereo not drawn),56µM*,-21%,40µM*,?,0,40µM*
Cc1cccc(OCC(O)Cn2c(N3CCCCC3)nc3c2c(=O)n(C)c(=O)n3C)c1 (stereo not drawn),-8%,29%,15%,6%,0,2%
O=C1Cc2ccccc2C(=O)N1c1ccc(F)cc1Cl,-23%,20%,50µM*,-22%,?,-12%
CCCOc1ccc(C2C(C(=O)c3ccc(C)o3)=C(O)C(=O)N2Cc2ccco2)cc1 (stereo not drawn),-29%,7%,50µM*,-23%,-4,?
COc1[nH]c(/N=C/c2ccccc2)c(C#N)c1C#N,45µM*!,-32%,3.2µM*,21µM*,?,?
Cc1[nH]c2ccccc2c1/C=N/NC(=O)CCC(=O)Nc1ccccc1,-17%[11.4 µM],-19%,-8%,24µM*,0,-14%
COc1ccc(O)c(-c2cc(-c3cccs3)[nH]n2)c1,16%[11.4 µM],-16%,10%[59 µM],?,5,71µM*
Cc1ccc(NC(=O)N2CCN(c3nnc(C)c4c(C)n(-c5ccccc5)nc34)CC2)cc1Cl,-11%,5%,-1%[59 µM],.,.,-13%
Cc1ccccc1OCC(=O)NN1CCN(C)CC1,-11%,13%,-25%,-9%,-1,-4%
SMILES,JMJD2A Tudor inh,HP1b chromo inh,G9a inh,PLK1 PBD inh,PI5P4Ka inh,BAZ2B block
Cc1cc(C)cc(N2CN=c3s/c(=C\c4ccco4)c(=O)n3C2)c1,-23%,-25%,-10%[59 µM],-3%,-12,?
Cc1ccccc1S(=O)(=O)NC(=O)C1(C)CCN1C(=O)c1cccc(F)c1 (stereo not drawn),.,.,.,-6%,-1,.
CC(C)CS(=O)(=O)C1=NSC2=NC(=O)/C(=C\c3ccc(OC(=O)c4ccco4)cc3)C(=N)N21,-36%,2%,.,24µM*,-86*,?
Cc1cc(C)n2nc(SCC(=O)Nc3c(C)n(C)n(-c4ccccc4)c3=O)nc2n1,18%,15%,45µM*,2%,-7,?
C#CCOCCOCCOCCNc1nc(N2CCN(C(=O)CCCCCCCCCCNC(=O)[C@H]([C@@H](C)CC)n3cc(CCCCCN)nn3)CC2)nc(N2CCN(C(=O)CCCCCCCCCCNC(=O)[C@H](CO)n3cc(CCCCCN)nn3)CC2)n1,?,-20%,1%[2.33 µM],-3%,-50*,?
CCC(C)(C)NC(=O)CCn1c(-c2ccccc2)cc(C(C)=O)c1C,-17%,6%,-22%,-4%,6,50µM*
CCc1cc2c(cc3c(=O)n(CC(=O)NC4CCCCC4)ncn32)s1,8%,36%,7%[59 µM],.,.,0%
O=C(Cc1c[nH]c2ccccc12)NCc1ccco1,-18%,8%,?,-11%,4,50µM*
CCOc1ccc2nc(N3CCCC(C(=O)NCCc4ccc(OC)cc4OC)C3)sc2c1 (stereo not drawn),-16%,44%,-4%[59 µM],.,.,-30%
Cc1ccc(C(=O)Nc2ncc3c(Cl)cccc3n2)cc1,?,-12%,99%[59 µM],21µM*,-15,-35%[57.1 µM]
COC(=O)/C(=N/Nc1ccccc1Cl)Sc1nnc(C(O)c2ccccc2)n1-c1ccccc1 (stereo not drawn),-18%,30%,45µM*,-9%,-2,15%
COC(=O)/C=C1/S/C(=N/NC(=O)c2ccccc2C)NC1=O,?,38%,2µM*,1%,2,56µM*
Cc1cccc(C(=O)N/C(=C\c2ccco2)C(=O)N2CCCC2)c1,-21%,-15%,40µM*,-5%,4,-8%[57.1 µM]
Cc1ccccc1NC(=O)c1c(C)oc2ccc(O)c(CN3CCCCCC3)c12,-26%,-27%,-20%[59 µM],.,.,-10%
CCS(=O)(=O)N1CC(=O)N(c2cccc(C)c2C)C(C)(C(=O)NC2CCCCC2)C1 (stereo not drawn),-5%,30%,2%[59 µM],.,.,3%
CC(=O)N1c2ccccc2CC1C(=O)N1CCN(c2cc(Cl)ccc2C)CC1 (stereo not drawn),-16%,29%,-2%[12.7 µM],.,.,-21%
O=C1C(=O)N(Cc2cccnc2)C(c2ccc(Br)cc2)/C1=C(\O)c1ccc2c(c1)OCCO2 (stereo not drawn),-14%,18%,10%[59 µM],-1%,-1,-14%
CN1CCC(=O)N([C@H](CO)c2ccccc2)CC1,-20%,52%,45µM*,-21%,-2,-27%
COc1ccc(C(NC(=O)/C=C/c2ccco2)c2ccc(OC)c(OC)c2)cc1 (stereo not drawn),-16%,-1%,18µM*,1%,-20,?
CC1=C(C(=O)Nc2cccnc2)C(c2cccc(Br)c2)n2nc(SCc3ccccc3)nc2N1 (stereo not drawn),-15%,6%,8%[59 µM],.,.,1%
